Values joined by “and” are separate entries in the source; they are usually repeats but may differ in a detail not shown here. Equal entries are not always repeated. Hit rate of the full screen: of about 5,500 compounds, about 2,000 (36%) were called active. Inconclusive results (about 18%) are left out. Rule as the data show it: active = normalized growth mostly below about 0.91 (no sharp cut-off); inconclusive = no clear call, values can overlap the other calls; inactive = mostly above about 0.92. This is one part of the list.
Test: chemical genetic growth profiling, strain panel (AID 1159580);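 also: tested at 20 µM; growth read once vehicle control cultures reached saturation at 30 °C; 1 = growth at the plate median or of vehicle wells; lower values mean less growth of the strain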
Settings: S. cerevisiae deletion strains, growth OD

Measured: normalized growth

Cc1ccc(O)cc1
inactive: locus YAL013W, strain DEP1, active compounds read low 1.02 | locus YAL021C, strain ccr4, active compounds read low 1.04 | locus YAL026C, strain drs2, active compounds read low 1.03 | locus YAL030W, strain snc1, active compounds read low 1.02 | locus YBL061C, strain skt5, active compounds read low 1.02 | locus YBR009C, strain hhf1, active compounds read low 1.03 | locus YBR021W, strain FUR4, active compounds read low 1.07 | locus YBR023C, strain chs3, active compounds read low 1.02 | locus YBR171W, strain sec66, active compounds read low 1.02 | locus YBR229C, strain ROT2, active compounds read low 1.02 | locus YBR231C, strain swc5, active compounds read low 0.992 | locus YBR279W, strain paf1, active compounds read low 1.02 | locus YCL011C, strain gbp2, active compounds read low 1.02 | locus YCL016C, strain dcc1, active compounds read low 1.01 | locus YCL029C, strain bik1, active compounds read low 0.985 | locus YCL061C, strain MRC1, active compounds read low 1.02 | locus YCL069W, strain vba3, active compounds read low 1.02 | locus YCR088W, strain abp1, active compounds read low 1.01 | locus YDL005C, strain med2, active compounds read low 1.03 | locus YDL035C, strain GPR1, active compounds read low 1.01 | locus YDL040C, strain nat1, active compounds read low 1.01 | locus YDL074C, strain BRE1, active compounds read low 1.03 | locus YDL101C, strain DUN1, active compounds read low 1.03 | locus YDL134C, strain PPH21, active compounds read low 1.05 | locus YDL185W, strain tfp1, active compounds read low 0.99 | locus YDL192W, strain arf1, active compounds read low 1.04 | locus YDR001C, strain nth1, active compounds read low 1.02 | locus YDR069C, strain doa4, active compounds read low 1.04 | locus YDR101C, strain arx1, active compounds read low 0.98 | locus YDR137W, strain rgp1, active compounds read low 1.04 | locus YDR159W, strain sac3, active compounds read low 1 | locus YDR162C, strain NBP2, active compounds read low 1.03 | locus YDR195W, strain ref2 1.01 | locus YDR297W, strain sur2, active compounds read low 1.03 | locus YDR318W, strain mcm21, active compounds read low 1.01 | locus YDR334W, strain swr1, active compounds read low 1.02 | locus YDR335W, strain msn5, active compounds read low 1.02 | locus YDR388W, active compounds read low 1.02 | locus YDR392W, strain spt3, active compounds read low 0.916 | locus YDR502C, strain sam2, active compounds read low 0.979 | locus YEL003W, strain gim4, active compounds read low 1.01 | locus YEL037C, strain rad23, active compounds read low 1.01 | locus YEL061C, strain CIN8 (second series), active compounds read low 1.01 | locus YEL061C, strain CIN8, active compounds read low 1.02 | locus YER015W, strain faa2, active compounds read low 1.01 | locus YER016W, strain bim1, active compounds read low 1.01 | locus YER110C, active compounds read low 0.991 | locus YER111C, strain swi4, active compounds read low 1.01 | locus YER155C, strain BEM2 (second series), active compounds read low 1.03 | locus YER155C, strain BEM2, active compounds read low 1.02 | locus YER167W, strain BCK2, active compounds read low 1.03 | locus YFR010W, strain ubp6, active compounds read low 1.02 | locus YGL078C, strain dbp3, active compounds read low 0.989 | locus YGL086W, strain mad1, active compounds read low 1.01 | locus YGL167C, strain pmr1, active compounds read low 1.01 | locus YGL173C, strain kem1, active compounds read low 1.04 | locus YGL227W, strain vid30, active compounds read low 1.02 | locus YGL240W, strain doc1, active compounds read low 1.02 | locus YGL248W, strain PDE1, active compounds read low 1.07 | locus YGL253W, strain hxk2, active compounds read low 1.03 | locus YGR135W, strain pre9, active compounds read low 1.01 | locus YGR229C, strain SMI1, active compounds read low 1.04 | locus YGR252W, strain gcn5, active compounds read low 0.966 | locus YHR013C, strain ard1, active compounds read low 1.02 | locus YHR027C, strain rpn1, active compounds read low 1.02 | locus YHR030C, strain SLT2, active compounds read low 1.03 and 1 | locus YHR079C, strain IRE1 (second series), active compounds read low 1.01 | locus YHR079C, strain IRE1, active compounds read low 1 | locus YHR094C, strain hxt1, active compounds read low 0.99 | locus YHR129C, strain ARP1, active compounds read low 1.03 | locus YHR142W, strain chs7, active compounds read low 1.03 | locus YHR200W, strain rpn10, active compounds read low 1.01 | locus YIL066C, strain RNR3, active compounds read low 1.06 | locus YIL073C, strain SPO22, active compounds read low 1.03 | locus YIL125W, strain kgd1, active compounds read low 0.994 | locus YIR030C, strain dcg1, active compounds read low 1.01 | locus YJL092W, strain hpr5, active compounds read low 1.02 | locus YJL095W, strain BCK1 (second series), active compounds read low 1.01 | locus YJL095W, strain BCK1, active compounds read low 1.07 and 1.02 | locus YJL115W, strain asf1, active compounds read low 1.01 | locus YJL129C, strain trk1, active compounds read low 1.01 | locus YJL134W, strain LCB3, active compounds read low 1.02 | locus YJL154C, strain vps35, active compounds read low 1.03 | locus YJL164C, strain tpk1, active compounds read low 1.02 | locus YJL166W, strain qcr8, active compounds read low 1.02 | locus YJL168C, strain set2, active compounds read low 0.994 | locus YJL187C, strain SWE1 (second series), active compounds read low 1.04 | locus YJR043C, strain POL32, active compounds read low 1.01 | locus YJR066W, strain TOR1, active compounds read low 0.987 | locus YKL009W, strain mrt4, active compounds read low 1.01 | locus YKL068W, active compounds read low 1 | locus YKL085W, strain MDH1 (second series), active compounds read low 1 | locus YKL085W, strain MDH1, active compounds read low 1 | locus YKL160W, strain elf1, active compounds read low 1.01 | locus YKR001C, strain vps1, active compounds read low 0.998 | locus YKR026C, strain gcn3, active compounds read low 1.02 | locus YKR091W, strain srl3, active compounds read low 1.02 | locus YLL001W, strain dnm1, active compounds read low 0.984 | locus YLL026W, active compounds read low 1.01 | locus YLL041C, strain sdh2, active compounds read low 1.02 | locus YLR027C, strain aat2, active compounds read low 1.03 | locus YLR039C, strain RIC1, active compounds read low 1.05 | locus YLR058C, strain SHM2, active compounds read low 1.04 | locus YLR102C, strain apc9, active compounds read low 0.993 | locus YLR113W, strain HOG1, active compounds read low 1.01 | locus YLR221C, strain rsa3, active compounds read low 1.03 | locus YLR258W, strain gsy2, active compounds read low 1.01 | locus YLR262C, strain YPT6 (second series), active compounds read low 1.04 | locus YLR262C, strain YPT6, active compounds read low 1.07 | locus YLR268W, strain sec22, active compounds read low 0.998 | locus YLR320W, strain mms22, active compounds read low 1.02 | locus YLR330W, strain CHS5, active compounds read low 1.03 | locus YLR342W, strain FKS1 (second series), active compounds read low 1.08 | locus YLR342W, strain FKS1, active compounds read low 1.02 | locus YLR357W, strain rsc2, active compounds read low 1.01 | locus YLR370C, strain arc18, active compounds read low 1.01 | locus YLR371W, strain rom2, active compounds read low 1.02 | locus YLR384C, strain iki3, active compounds read low 1.02 | locus YLR418C, strain cdc73, active compounds read low 1.04 | locus YML016C, strain PPZ1, active compounds read low 1.04 | locus YML032C, strain rad52, active compounds read low 1 | locus YML120C, strain ndi1, active compounds read low 1.01 | locus YML124C, strain tub3, active compounds read low 0.999 | locus YMR058W, strain fet3, active compounds read low 1.03 | locus YMR078C, strain ctf18, active compounds read low 1 | locus YMR125W, strain sto1, active compounds read low 1.03 | locus YMR129W, active compounds read low 1.01 | locus YMR205C, strain PFK2, active compounds read low 1.03 | locus YMR223W, strain ubp8, active compounds read low 1.02 | locus YMR231W, strain pep5, active compounds read low 1.02 | locus YMR263W, strain SAP30, active compounds read low 1.02 | locus YMR307W, strain GAS1, active compounds read low 1.13 | locus YNL067W, strain RPL9B, active compounds read low 1.02 | locus YNL071W, strain lat1, active compounds read low 1.02 | locus YNL128W, strain TEP1, active compounds read low 1.02 | locus YNL183C, strain NPR1, active compounds read low 0.951 | locus YNL209W, strain ssb2, active compounds read low 1.01 | locus YNL233W, strain BNI4, active compounds read low 1.05 | locus YNL248C, strain rpa49, active compounds read low 1.03 | locus YNL250W, strain rad50, active compounds read low 0.996 | locus YNL271C, strain bni1, active compounds read low 0.994 | locus YNL298W, strain CLA4, active compounds read low 1 | locus YNL307C, strain MCK1, active compounds read low 1.01 | locus YNL322C, strain KRE1 (second series), active compounds read low 1.02 | locus YNR049C, strain mso1, active compounds read low 1.02 | locus YNR052C, strain pop2, active compounds read low 0.997 | locus YOL006C, strain TOP1, active compounds read low 1.01 | locus YOL012C, strain htz1 1.54 | locus YOL147C, strain pex11, active compounds read low 1.01 | locus YOR001W, strain rrp6, active compounds read low 0.984 | locus YOR061W, strain CKA2, active compounds read low 1.02 | locus YOR069W, strain VPS5, active compounds read low 1.02 | locus YOR070C, strain gyp1, active compounds read low 1.01 | locus YOR080W, strain dia2, active compounds read low 1.01 | locus YOR083W, strain WHI5, active compounds read low 1.01 | locus YOR106W, strain vam3, active compounds read low 1.01 | locus YOR136W, strain idh2, active compounds read low 0.99 | locus YOR144C, strain elg1, active compounds read low 0.999 | locus YOR184W, strain ser1, active compounds read low 1.02 | locus YOR231W, strain MKK1, active compounds read low 0.993 | locus YOR265W, strain rbl2, active compounds read low 1.03 | locus YOR270C, strain vph1, active compounds read low 1.08 | locus YOR290C, strain snf2, active compounds read low 1.02 | locus YOR316C, strain cot1, active compounds read low 0.999 | locus YPL051W, strain arl3, active compounds read low 1.01 | locus YPL055C, strain LGE1, active compounds read low 1.05 | locus YPL078C, strain atp4, active compounds read low 1.02 | locus YPL106C, strain sse1, active compounds read low 1.01 | locus YPL240C, strain hsp82, active compounds read low 1.01 | locus YPL241C, strain CIN2, active compounds read low 1.01 | locus YPL256C, strain CLN2, active compounds read low 1.03 | locus YPR119W, strain clb2, active compounds read low 0.995 | locus YPR141C, strain kar3, active compounds read low 1 | locus YPR163C, strain tif3, active compounds read low 1 | locus YPR167C, strain met16, active compounds read low 1.02 | strain wtn01, active compounds read low 1.03

Reference: PubChem BioAssay AID1159580 (chemical genetic matrix, 2015)
